# In PubChem BioAssay AID435003 (Sanford-Burnham Center for Chemical Genomics, 2010):
# In all, about 330,000 compounds went through this assay and about 1,700 (0.52%) were called active. The sample holds actives, similar compounds and a random draw of the others, so the mix is not that of the screen. Rule as the data show it: active = inhibition above about 50%; inactive = the rest.
# Assay: inhibitors of induced NF-kB luciferase reporter, primary screen, TCR NF-kB activation inhibitor project, cell-based, luminescence, uHTS (AID 435003)
# Conditions: Jurkat, PMA/ionomycin-induced NF-kB luciferase reporter, at 4 µM, stronger effect = higher value
row,Structure (SMILES),inhibition
1,C[C@@H]1C[C@@H]2O[C@H]2/C=C\C=C\C(=O)Cc2c(Cl)c(O)cc(O)c2C(=O)O1,56% (active)
2,CN=c1scc(-c2cc(OC)ccc2OC)n1/N=C/c1c(C)[nH]c2ccccc12,-10.3% (inactive)
3,CCN(CC)CCNC(=O)c1ccc(NC(=O)c2cc(-c3ccncc3)nc3ccccc23)cc1,-38.2% (inactive)
4,COc1ccc(Br)cc1/C=N/NC(=O)c1cccc(S(=O)(=O)N2CCOCC2)c1,5.13% (inactive)
5,CCn1c(SCc2ccccc2)nc2cc(OC)c(OC)cc2c1=O,-6.84% (inactive)
6,N/C(=N\OC(=O)Cc1ccccc1[N+](=O)[O-])c1ccc(Br)cc1,1.58% (inactive)
7,COC(=O)Cn1cnc2scc(-c3ccc(C)c(C)c3)c2c1=O,11.8% (inactive)
8,Cc1cccc(NC(=O)c2cc(S(=O)(=O)N3CCC4(CC3)OCCO4)ccc2F)c1,4.99% (inactive)
9,COc1ccc(Br)cc1S(=O)(=O)N1CCN=C1C,-11.9% (inactive)
10,COc1ccccc1NC(=O)c1cc(Cl)nnc1Cl,-0.0528% (inactive)
11,CC(N)C12CC3CC(CC(O)(C3)C1)C2 (centres undefined),6.68% (inactive)
12,COc1ccc(NC(=O)C(CC(C)C)NS(=O)(=O)c2ccc3c(c2)CCN3C(C)=O)cc1OC (centres undefined),-14% (inactive)
13,Cc1cc(C)n(-c2ccc(C(=O)O)cc2[N+](=O)[O-])n1,-2.8% (inactive)
14,CC(=O)NC(=S)Nc1ccc(NC(=S)NC(=O)c2ccc([N+](=O)[O-])cc2)cc1,14.2% (inactive)
15,CCCN(CC1CC1)C(=O)COC(=O)c1ccc(C)cc1O,-1.18% (inactive)
16,CC(=O)Nc1ccc(S(=O)(=O)NCC(=O)OCC(=O)c2ccc[nH]2)cc1,2.52% (inactive)
17,CC1CC(C)CN(C(=O)CCNC(=O)Cn2cnc3ccccc3c2=O)C1 (centres undefined),-7.78% (inactive)
18,COc1ccc(CCNC(=O)c2cnc(Cl)c(Cl)c2)cc1,-35.5% (inactive)
19,COc1ccc(NC(=O)C(C)N2c3cccc4cccc(c34)S2(=O)=O)c(OC)c1 (centres undefined),21.7% (inactive)
20,O=C1Oc2ccccc2C(=O)/C1=C/c1ccccc1O,8.95% (inactive)

row,Structure (SMILES),inhibition
1,Cc1c(C)c2cc3c4c(oc3c(C)c2oc1=O)CCCC4,-27.9% (inactive)
2,COc1ccc(Cc2nnc(N/N=C/c3ccccc3O)[nH]c2=O)cc1OC,10.5% (inactive)
3,COc1ccc(C(=O)NC2CCCc3c2cnn3-c2cccc(C)c2C)c(OC)n1 (centres undefined),29.1% (inactive)
4,Cc1cccc(NS(=O)(=O)c2ccc(-c3cnc(C4CC4)o3)cc2)c1,54.1% (active)
5,COc1ccc(NC(=O)/C(Cl)=C(/Cl)S(=O)Cc2ccc(C)cc2)cn1 (centres undefined),91.6% (active)
6,CC(=O)N1CSCC1C(=O)O (centres undefined),-5.84% (inactive)
7,COc1ccc2c(CC(=O)N3CCc4cc(OC)c(OC)cc4C3)coc2c1,15.9% (inactive)
8,O=c1oc2ccccc2cc1-c1cn(-c2ccccc2)c(=S)[nH]1,85.2% (active)
9,COc1ccc(CC(=O)NCc2nnc(SCC(=O)Nc3nccs3)n2C)cc1,-0.699% (inactive)
10,Cc1ccc(N2CCN(c3ccc([N+](=O)[O-])cn3)CC2)c(C)c1,50.7% (active)
11,Cc1c(Br)c([N+](=O)[O-])nn1C(C)C(=O)Nc1nccs1 (centres undefined),22.7% (inactive)
12,Cc1cc(C(=O)COc2ccc(Br)cc2F)c(C)n1C1CC1,-9.16% (inactive)
13,COC(=O)c1ccc(NC(=O)c2cc3c(CO)cnc(C)c3oc2=Nc2cccc(C(N)=O)c2)cc1,-7.55% (inactive)
14,Cc1ccc(-n2ncc3c2CCCC3NC(=O)c2cnccn2)cc1C (centres undefined),-3.8% (inactive)
15,CCOc1ccccc1CNS(=O)(=O)c1cc(-c2cc(C)no2)ccc1C,18% (inactive)
16,CC1CCCN(C(=O)CN2C(=O)c3ccccc3S2(=O)=O)C1 (centres undefined),-25% (inactive)
17,CCCOC(=O)c1[nH]c2c(c1C)C(=O)CC(c1cccs1)C2 (centres undefined),60.8% (active)
18,CSc1nc(N(C)NC(=O)c2cccc(C)c2)c2ccccc2n1,57.7% (active)
19,CCN(CC(=O)Nc1ccc(OC)cc1)C(=O)CSCc1ccc(C)cc1,-16.5% (inactive)
20,COc1cc(NS(=O)(=O)c2ccc3ccccc3c2)c2ncccc2c1,66% (active)

row,Structure (SMILES),inhibition
1,O=C(NCCOc1ccccc1Cl)C(=O)Nc1ccccc1,-8.66% (inactive)
2,CC1Cc2cc(/C(O)=C3\C(=O)C(=O)N(Cc4cccnc4)C3c3ccccc3F)ccc2O1 (centres undefined),-14.7% (inactive)
3,O=C(CSc1ncnc2c1oc1ccccc12)NC1CCCC1,-16.7% (inactive)
4,COc1ccc(C2=Nn3c(nnc3-c3ccccc3OC)SC2)cc1OC1CCCC1,57.3% (active)
5,C/C(=C(\C#N)C(=O)NCCCN1CCOCC1)N(C)C,-10.8% (inactive)
6,Cc1ccc2nsnc2c1NC(=O)c1ccccc1[N+](=O)[O-],10.9% (inactive)
7,O=C(Nc1ccc(CSc2ccccc2)cc1)c1ccc(CN2CCOCC2)cc1,69% (active)
8,CC1CN(C2CCN(C(=O)COc3ccccc3)CC2)CC(C)O1 (centres undefined),-5.33% (inactive)
9,COc1ccccc1-c1nnc2n1N=C(c1ccc(OC(F)F)c(OCC3CC3)c1)CS2,21.8% (inactive)
10,Cc1ccccc1N1CCN(Cc2nc(Cc3ccccc3F)no2)CC1,5.46% (inactive)
11,COc1ccc(-n2nnc3c(=O)n(CC(=O)OCc4ccccc4)cnc32)cc1,-2.47% (inactive)
12,CSc1nc2ccc(NC(=O)c3c(F)cccc3F)cc2s1,-93.5% (inactive)
13,Cc1ccc2nc(-c3ccncc3)cc(C(=O)Nc3ccc(OC(F)F)cc3)c2c1,53.6% (active)
14,COc1ccc(CCNC(=O)/C(C#N)=C2\N=C(NC(=O)c3cccs3)c3ccccc32)cc1,-17.6% (inactive)
15,CC1=Nn2c(nnc2-c2ccccc2)SC1,-7.08% (inactive)
16,CSc1n[nH]c(=S)n1N,8.75% (inactive)
17,Brc1ccc2ncnc(NCc3cccnc3)c2c1,28.6% (inactive)
18,COc1cc2c(cc1OC)CN(C(=O)c1cc(S(=O)(=O)N3CCCCC3)ccc1Cl)CC2,20.2% (inactive)
19,Cn1nccc1C(=O)NC1CCCc2c1cnn2-c1ccc(F)cc1F (centres undefined),71% (active)
